In PubChem BioAssay AID1159580 (chemical genetic matrix, 2015):
In all, about 5,500 compounds went through this assay and about 2,000 (36%) were called active. Another 18% or so got no clear call; they are omitted. Rule as the data show it: active = normalized growth mostly below about 0.91 (no sharp cut-off); inconclusive = no clear call, values can overlap the other calls; inactive = mostly above about 0.92. The list shows a part of the results.

Assay: chemical genetic growth profiling, strain panel (AID 1159580);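 also: tested at 20 µM; growth read once vehicle control cultures reached saturation at 30 °C; 1 = growth at the plate median or of vehicle wells; lower values mean less growth of the strain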
Details: S. cerevisiae deletion strains, growth OD

Measured: normalized growth

COc1cc2c(cc1OC)C1C(=O)c3ccc4c(c3OC1CO2)CCC(C)(C)O4 (stereo not drawn)
inactive: locus YBR021W, strain FUR4, stronger effect = lower value 0.985 | locus YBR229C, strain ROT2, stronger effect = lower value 1 | locus YCL029C, strain bik1, stronger effect = lower value 1.04 | locus YDL035C, strain GPR1, stronger effect = lower value 1.01 | locus YDL074C, strain BRE1, stronger effect = lower value 0.993 | locus YDL101C, strain DUN1, stronger effect = lower value 0.997 | locus YDL185W, strain tfp1, stronger effect = lower value 1.03 | locus YDL192W, strain arf1, stronger effect = lower value 1.01 | locus YDR101C, strain arx1, stronger effect = lower value 0.997 | locus YDR162C, strain NBP2, stronger effect = lower value 1.03 | locus YDR318W, strain mcm21, stronger effect = lower value 1.01 | locus YDR388W, stronger effect = lower value 1 | locus YDR502C, strain sam2, stronger effect = lower value 1.02 | locus YEL061C, strain CIN8, stronger effect = lower value 1 | locus YER110C, stronger effect = lower value 1.02 | locus YER155C, strain BEM2, stronger effect = lower value 0.996 | locus YER167W, strain BCK2, stronger effect = lower value 0.999 | locus YGL078C, strain dbp3, stronger effect = lower value 1.03 | locus YGL086W, strain mad1, stronger effect = lower value 1.02 | locus YGL248W, strain PDE1, stronger effect = lower value 0.99 | locus YGR078C, strain PAC10, stronger effect = lower value 0.996 | locus YGR135W, strain pre9, stronger effect = lower value 1.02 | locus YGR252W, strain gcn5, stronger effect = lower value 0.957 | locus YHR030C, strain SLT2, stronger effect = lower value 1.01 | locus YHR079C, strain IRE1 (second series), stronger effect = lower value 1 | locus YHR094C, strain hxt1, stronger effect = lower value 1.02 | locus YHR129C, strain ARP1, stronger effect = lower value 1.01 | locus YHR200W, strain rpn10, stronger effect = lower value 1 | locus YIL066C, strain RNR3, stronger effect = lower value 1 | locus YIL073C, strain SPO22, stronger effect = lower value 1.02 | locus YIL125W, strain kgd1, stronger effect = lower value 1.02 | locus YIR030C, strain dcg1, stronger effect = lower value 1 | locus YJL095W, strain BCK1, stronger effect = lower value 1.01 | locus YJL134W, strain LCB3, stronger effect = lower value 0.996 | locus YJL168C, strain set2, stronger effect = lower value 1 | locus YJL187C, strain SWE1 (second series), stronger effect = lower value 0.999 | locus YJR043C, strain POL32, stronger effect = lower value 1.01 | locus YKL009W, strain mrt4, stronger effect = lower value 1.03 | locus YKL068W, stronger effect = lower value 1 | locus YKL085W, strain MDH1 (second series), stronger effect = lower value 1.01 | locus YKL085W, strain MDH1, stronger effect = lower value 1.01 | locus YKR001C, strain vps1, stronger effect = lower value 0.994 | locus YLR039C, strain RIC1, stronger effect = lower value 1.01 | locus YLR058C, strain SHM2, stronger effect = lower value 0.999 | locus YLR102C, strain apc9, stronger effect = lower value 1.01 | locus YLR262C, strain YPT6, stronger effect = lower value 1.04 | locus YLR268W, strain sec22, stronger effect = lower value 1.02 | locus YLR330W, strain CHS5, stronger effect = lower value 1.01 | locus YLR342W, strain FKS1 (second series), stronger effect = lower value 1 | locus YLR371W, strain rom2, stronger effect = lower value 1.01 | locus YLR418C, strain cdc73, stronger effect = lower value 1 | locus YML016C, strain PPZ1, stronger effect = lower value 1 | locus YML032C, strain rad52, stronger effect = lower value 1.02 | locus YML124C, strain tub3, stronger effect = lower value 1 | locus YMR078C, strain ctf18, stronger effect = lower value 0.997 | locus YMR223W, strain ubp8, stronger effect = lower value 0.999 | locus YMR263W, strain SAP30, stronger effect = lower value 0.998 | locus YMR307W, strain GAS1, stronger effect = lower value 1 | locus YNL067W, strain RPL9B, stronger effect = lower value 0.993 | locus YNL128W, strain TEP1, stronger effect = lower value 1.03 | locus YNL153C, strain GIM3, stronger effect = lower value 1.02 | locus YNL233W, strain BNI4, stronger effect = lower value 0.982 | locus YNL250W, strain rad50, stronger effect = lower value 1.02 | locus YNL271C, strain bni1, stronger effect = lower value 1.03 | locus YNL298W, strain CLA4, stronger effect = lower value 1.01 | locus YNL307C, strain MCK1, stronger effect = lower value 1 | locus YNL322C, strain KRE1, stronger effect = lower value 1 | locus YNR052C, strain pop2, stronger effect = lower value 1.02 | locus YOL006C, strain TOP1, stronger effect = lower value 0.984 | locus YOL012C, strain htz1 1.01 | locus YOL147C, strain pex11, stronger effect = lower value 1 | locus YOR061W, strain CKA2, stronger effect = lower value 1.01 | locus YOR069W, strain VPS5, stronger effect = lower value 1 | locus YOR136W, strain idh2, stronger effect = lower value 1.02 | locus YOR144C, strain elg1, stronger effect = lower value 1.01 | locus YOR184W, strain ser1, stronger effect = lower value 1.02 | locus YOR316C, strain cot1, stronger effect = lower value 1.01 | locus YPL241C, strain CIN2, stronger effect = lower value 0.993 | locus YPR119W, strain clb2, stronger effect = lower value 1.02 | locus YPR141C, strain kar3, stronger effect = lower value 1.01 | locus YPR163C, strain tif3, stronger effect = lower value 1.01 | locus YPR167C, strain met16, stronger effect = lower value 1 | strain wtn01, stronger effect = lower value 1.02
